Experimental data: PubChem BioAssay
Calls of active or inactive are those of the source. Unless noted, how the calls were made is not given here.

How the values were obtained:
[1] = anti-His antibody binders, primary screen, artefact control for SMM control protein annotation, biochemical, small-molecule microarray, 635 nm fluorescence (AID 1128); conditions: anti-His Alexa647 antibody binding, higher = more signal;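 further: score merges feature fluorescence with signal-to-noise for each printed compound spot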
[2] = tested on: Human papillomavirus type 1a E7 protein (residues 1-88); experiment: HPV1a E7 small-molecule binders, primary screen, biochemical, small-molecule microarray, residues 1-88, 635 nm (AID 1129); conditions: small-molecule microarray binding, fluorescence 635 nm; higher = more signal
[3] = target: Focal adhesion kinase 1 (Homo sapiens) (UniProt Q05397); experiment: small-molecule microarray binders of FAK, primary screen, biochemical, 635/667 nm fluorescence, BSA, DTT (AID 1130); conditions: PTK2 binding, 635 nm fluorescence, higher = more signal;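 further: composite of spot emission at 667 nm and signal to noise over triplicate slides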
Sequence of Focal adhesion kinase 1 (Homo sapiens) (Q05397 whole entry, looked up): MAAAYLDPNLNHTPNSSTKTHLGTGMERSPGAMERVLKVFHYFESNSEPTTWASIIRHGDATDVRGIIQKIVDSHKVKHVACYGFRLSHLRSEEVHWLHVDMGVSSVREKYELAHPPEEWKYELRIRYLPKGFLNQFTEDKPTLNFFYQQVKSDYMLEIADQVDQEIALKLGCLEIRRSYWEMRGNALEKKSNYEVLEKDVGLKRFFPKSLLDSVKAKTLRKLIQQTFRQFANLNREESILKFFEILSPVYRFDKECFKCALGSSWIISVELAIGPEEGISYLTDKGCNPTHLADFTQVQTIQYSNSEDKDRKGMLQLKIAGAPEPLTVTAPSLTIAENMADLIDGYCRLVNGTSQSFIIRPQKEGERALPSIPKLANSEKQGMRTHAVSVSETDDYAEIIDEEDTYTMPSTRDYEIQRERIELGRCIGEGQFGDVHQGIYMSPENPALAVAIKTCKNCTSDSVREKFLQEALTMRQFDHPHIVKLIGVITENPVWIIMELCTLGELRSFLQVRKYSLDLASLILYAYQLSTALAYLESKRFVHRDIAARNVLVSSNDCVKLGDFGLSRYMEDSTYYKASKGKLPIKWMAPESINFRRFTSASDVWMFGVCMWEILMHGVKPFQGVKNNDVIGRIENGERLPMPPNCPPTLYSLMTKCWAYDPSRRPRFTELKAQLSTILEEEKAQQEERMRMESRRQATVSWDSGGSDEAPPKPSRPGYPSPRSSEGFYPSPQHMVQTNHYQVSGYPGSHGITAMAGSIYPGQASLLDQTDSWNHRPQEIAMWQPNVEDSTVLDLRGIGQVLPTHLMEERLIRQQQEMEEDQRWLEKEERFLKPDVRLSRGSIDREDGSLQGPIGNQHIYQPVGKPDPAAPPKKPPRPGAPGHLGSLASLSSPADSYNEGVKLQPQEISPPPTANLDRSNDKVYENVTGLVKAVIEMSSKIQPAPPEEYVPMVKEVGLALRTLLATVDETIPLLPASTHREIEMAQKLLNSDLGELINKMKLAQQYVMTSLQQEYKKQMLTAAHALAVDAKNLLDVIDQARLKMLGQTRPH

[4] = tested on: Fibrinogen (Alexa647-labelled); experiment: fibrinogen binders on compound microarrays, profiling panel, artefact control for SMM control-protein annotation, biochemical, small-molecule microarray, 635/667 nm fluorescence (AID 1131); conditions: fibrinogen-A647 binding fluorescence, higher = more signal;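 further: z-score merges 667 nm fluorescence with per-spot signal-to-noise over triplicate slides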
[5] = target: Follistatin (Homo sapiens) (UniProt P19883); experiment: follistatin binders on small-molecule microarrays, primary screen, biochemical, small-molecule microarray, 635/667 nm fluorescence (AID 1132); conditions: FST binding, 635 nm fluorescence, higher = more signal
Sequence of Follistatin (Homo sapiens) (P19883 whole entry, looked up): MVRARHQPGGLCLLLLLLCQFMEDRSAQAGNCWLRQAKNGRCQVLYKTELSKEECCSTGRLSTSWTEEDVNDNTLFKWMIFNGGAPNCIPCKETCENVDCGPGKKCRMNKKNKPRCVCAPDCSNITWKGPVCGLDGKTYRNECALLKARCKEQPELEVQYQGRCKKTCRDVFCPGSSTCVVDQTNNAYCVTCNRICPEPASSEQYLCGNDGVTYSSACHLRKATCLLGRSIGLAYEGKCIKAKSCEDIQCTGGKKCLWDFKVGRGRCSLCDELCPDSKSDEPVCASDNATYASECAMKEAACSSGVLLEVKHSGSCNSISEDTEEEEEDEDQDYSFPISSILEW

[6] = target: Fibroblast growth factor 2 (Homo sapiens) (UniProt P09038); experiment: FGF2 binders on small-molecule microarrays, primary screen, biochemical, small-molecule microarray, 635/667 nm fluorescence (AID 1133); conditions: small-molecule microarray binding, FGF2, fluorescence 635/667; higher = more signal
Sequence of Fibroblast growth factor 2 (Homo sapiens) (P09038 whole entry, looked up): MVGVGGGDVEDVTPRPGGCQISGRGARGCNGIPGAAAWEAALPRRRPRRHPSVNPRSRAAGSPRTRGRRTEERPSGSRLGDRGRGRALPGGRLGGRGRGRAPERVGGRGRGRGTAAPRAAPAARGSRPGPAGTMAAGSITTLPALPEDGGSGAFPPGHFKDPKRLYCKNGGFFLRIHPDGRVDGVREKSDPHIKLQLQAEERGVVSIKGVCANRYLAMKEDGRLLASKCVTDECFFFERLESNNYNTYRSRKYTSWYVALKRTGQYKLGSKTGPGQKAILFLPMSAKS

[7] = mitochondrial membrane potential change in A549 cells, profiling panel, cell-based, JC-1 fluorescence, basal, 24 h, 100 nL (AID 1138); conditions: higher = more signal;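 further: A549 lung adenocarcinoma cells under basal conditions with no added stimulus; test concentration not given here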
Lefty1 = Lefty1 binders on small-molecule microarrays, primary screen, biochemical, small-molecule microarray, 635/667 nm fluorescence (AID 1139); conditions: small-molecule microarray binding, fluorescence 635/667; higher = more signal
[8] = tested on: wheat germ agglutinin (Triticum aestivum), Alexa647-labelled; experiment: wheat germ agglutinin binders on compound microarrays, profiling panel, artefact control for SMM control-protein annotation, biochemical, small-molecule microarray, 635/667 nm fluorescence (AID 1140); conditions: WGA-A647 binding, 635 nm fluorescence, higher = more signal;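 further: score merges 667 nm feature emission with signal to noise over triplicate slides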
[9] = target: Luciferin 4-monooxygenase (Photinus pyralis) (UniProt P08659); experiment: firefly luciferase enzyme inhibitors, primary screen, biochemical, luminescence, purified enzyme, 2006 set (AID 1141); conditions: SteadyGlo luminescence, 30 min, higher = more signal, called active from +8 up or from −8 down;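 further: cell-free assay with purified firefly luciferase at 100 ng per well in PBS; test concentration not given here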
Sequence of Luciferin 4-monooxygenase (Photinus pyralis) (P08659 whole entry, looked up): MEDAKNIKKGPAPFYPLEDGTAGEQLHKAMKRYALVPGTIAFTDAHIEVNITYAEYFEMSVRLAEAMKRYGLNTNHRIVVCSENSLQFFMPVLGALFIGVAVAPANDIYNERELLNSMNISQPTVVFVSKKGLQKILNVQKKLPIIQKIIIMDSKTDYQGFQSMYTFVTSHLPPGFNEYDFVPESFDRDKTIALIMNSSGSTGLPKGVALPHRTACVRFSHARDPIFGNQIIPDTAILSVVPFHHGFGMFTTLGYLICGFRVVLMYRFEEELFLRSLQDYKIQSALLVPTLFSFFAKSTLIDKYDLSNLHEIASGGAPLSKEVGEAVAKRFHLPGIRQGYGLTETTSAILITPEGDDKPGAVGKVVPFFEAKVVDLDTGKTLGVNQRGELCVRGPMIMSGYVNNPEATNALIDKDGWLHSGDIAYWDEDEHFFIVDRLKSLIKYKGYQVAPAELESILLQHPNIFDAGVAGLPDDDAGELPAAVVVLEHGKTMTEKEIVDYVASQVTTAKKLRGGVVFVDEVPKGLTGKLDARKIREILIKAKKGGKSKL

[10] = tested on: Wnt5a (protein binding on small-molecule microarray); experiment: Wnt5a binders on small-molecule microarray, primary screen, biophysical, 635/667 nm fluorescence (AID 1142); conditions: 635 nm fluorescence, higher = more signal;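 further: fluorescence read at 667 nm with signal to noise per printed feature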
[11] = cell viability in Huh7 cells, primary screen, cytotoxicity control for HCV replication inhibitor project, CellTiter-Glo luminescence, basal, 48 h (AID 1143); conditions: Huh7 HCV replicon, higher = more signal, called active from +8 up or from −8 down;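 further: Huh7 hepatoma cells carrying a hepatitis C replication reporter with no stimulus; test concentration not given here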
[12] = P. aeruginosa biofilm formation inhibitors, primary screen, PAO1 strain, BacTiter-Glo luminescence, LB-PBS (AID 1144); conditions: 12 h, higher = more signal
[13] = CREB reporter modulators without forskolin, primary screen, cell-based, PC12, CRE-LacZ reporter, unstimulated (AID 1145); conditions: no forskolin, luminescence, 4.5 h, higher = more signal, called active from +8 up or from −8 down
[14] = CREB reporter modulators under forskolin, primary screen, cell-based, PC12, CRE-LacZ reporter, forskolin-stimulated (AID 1146); conditions: luminescence, 4.5 h, higher = more signal, called active from +8 up or from −8 down;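 further: PC12 cells with 6xCRE LacZ reporter stimulated by forskolin 10 µM; beta-galactosidase reporter signal reflecting CREB driven transcription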
[15] = target: Streptavidin (Streptomyces avidinii) (UniProt P22629); experiment: streptavidin binders on small-molecule microarray, primary screen, artefact control for SMM compound annotation, biophysical, 635/667 nm fluorescence (AID 1147); conditions: streptavidin binding, higher = more signal;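 further: signal reflects streptavidin binding to arrayed compounds as a control protein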
Sequence of Streptavidin (Streptomyces avidinii) (P22629 whole entry, looked up): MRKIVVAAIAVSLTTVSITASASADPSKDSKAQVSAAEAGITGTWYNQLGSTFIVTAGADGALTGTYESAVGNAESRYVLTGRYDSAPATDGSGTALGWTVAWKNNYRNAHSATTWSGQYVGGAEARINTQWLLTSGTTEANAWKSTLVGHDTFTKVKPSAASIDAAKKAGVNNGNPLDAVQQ

[16] = small-molecule binders of probe aInhba, primary screen, biochemical, small-molecule microarray, 635/667 nm fluorescence (AID 1148); conditions: higher = more signal;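 further: score merges 667nm spot fluorescence with signal-to-noise for antibody binding to printed compounds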
Torsin-1A (Homo sapiens) [17] = target: Torsin-1A (Homo sapiens) (UniProt O14656); experiment: torsin A binders from cell lysate, primary screen, small-molecule microarray, wild-type, 635/667 nm (AID 1149); conditions: COS7 hTOR1A-WT lysate, 635 nm fluorescence, higher = more signal
Sequence of Torsin-1A (Homo sapiens) (O14656 whole entry, looked up): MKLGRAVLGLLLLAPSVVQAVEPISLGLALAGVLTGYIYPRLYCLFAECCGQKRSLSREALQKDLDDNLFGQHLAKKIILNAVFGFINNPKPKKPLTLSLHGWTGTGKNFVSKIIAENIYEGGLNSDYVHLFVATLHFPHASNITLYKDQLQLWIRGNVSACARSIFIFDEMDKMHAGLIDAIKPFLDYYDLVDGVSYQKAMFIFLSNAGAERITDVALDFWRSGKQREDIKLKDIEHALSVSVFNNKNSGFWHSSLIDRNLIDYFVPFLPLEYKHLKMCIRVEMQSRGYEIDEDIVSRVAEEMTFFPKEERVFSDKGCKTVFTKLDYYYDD

Torsin-1A (Homo sapiens) [18] = target: Torsin-1A (Homo sapiens) (UniProt O14656); experiment: small-molecule binders of mutant TOR1A in lysate, primary screen, cell lysate, small-molecule microarray, COS7 lysate, 635/667 nm fluorescence (AID 1150); conditions: COS7 hTOR1A mutant lysate, 635 nm fluorescence, higher = more signal;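 further: score pools 667 nm emission and signal to noise measuring lysate protein binding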
[19] = tested on: Sonic hedgehog protein (Shh); experiment: small-molecule binders of Shh protein, primary screen, biochemical, small-molecule microarray, 635/667 nm fluorescence (AID 1151); conditions: small-molecule microarray binding, 635 nm fluorescence; higher = more signal;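 further: Shh protein binding to compounds spotted on small-molecule microarray slides; score combines spot fluorescence intensity with signal-to-noise across triplicate slides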

| Compound | composite z-score [1] | composite z-score [2] | composite z-score [3] | composite z-score [4] | composite z-score [5] | composite z-score [6] | z-score [7] | composite z-score (Lefty1) | composite z-score [8] | z-score [9] | composite z-score [10] | z-score [11] | z-score [12] | z-score [13] | z-score [14] | composite z-score [15] | composite z-score [16] | composite z-score (Torsin-1A (Homo sapiens) [17]) | composite z-score (Torsin-1A (Homo sapiens) [18]) | composite z-score [19] |
| --- | --- | --- | --- | --- | --- | --- | --- | --- | --- | --- | --- | --- | --- | --- | --- | --- | --- | --- | --- | --- |
| CCCCCCCCCCC(O)C1C=CC2C(=O)N(C)C(=O)C2N1N1CCCCC1 (stereo not given) | 0.373 | -0.768 | 0.0399 | -1.27 | -2.14 | -1.02 | 0.44 | -1.84 | -0.325 | -0.224 (inactive) | -0.542 | -0.6 (inactive) | 0.816 (inactive) | 0.0569 (inactive) | 1.39 (inactive) | -0.862 | -0.0762 | -0.0728 | 0.522 | -1.89 |
| CN(C)C(=O)[C@]1(Cc2ccccc2CN=[N+]=[N-])N=C(c2ccc(OCCCO)cc2)O[C@@H]1c1ccccc1N=[N+]=[N-] | 0.266 | 1.23 | 0.977 | 1.02 | 1.18 | -0.0347 | 0.568 | -0.136 | 1.12 | -9.41 (active) | 0.397 | -3.07 (inactive) | -0.406 (inactive) | -0.79 (inactive) | -0.969 (inactive) | 1.34 | 0.177 | 0.0095 | 0.25 | -0.946 |
| CCCC[C@H]1OB(O)C[C@H]2C1=C(C)C[C@H]1C(=O)C=CC(=O)[C@H]12 | 0.306 | 0.615 | -0.244 | 0.483 | 0.828 | 0.642 | -0.353 | 1.16 | -0.0126 | -2.94 (inactive) | -0.0289 | -1.52 (inactive) | 0.244 (inactive) | 19.6 (active) | 14.8 (active) | 0.146 | -0.0292 | 0.935 | 0.527 | 1.71 |
| COC(=O)[C@@]1(Cc2ccc(F)cc2)[C@H]2c3cc(C(=O)N(C)C)n(CCO)c3C[C@H]2CN1C(=O)c1ccccc1 | 2.78 | 0.889 | 0.991 | 0.797 | -0.409 | -0.566 | -0.0423 | -0.483 | 0.718 | -0.683 (inactive) | -0.0929 | -0.494 (inactive) | -0.0693 (inactive) | 0.773 (inactive) | 0.0355 (inactive) | -0.208 | 0.0464 | 0.149 | 0.297 | -0.653 |
| CC(C)CNC(=O)[C@@H]1c2ccccc2C(=O)N(Cc2ccccc2)[C@H]1c1ccc(CO)cc1 | 1.85 | 0.601 | 0.0313 | -0.66 | -0.0977 | 0.605 | 0.0606 | -1.7 | -0.481 | 0.0723 (inactive) | -0.267 | -0.692 (inactive) | -0.33 (inactive) | 0.441 (inactive) | -0.0682 (inactive) | -1.04 | -0.285 | 0.3 | 1.2 | -0.693 |
| C#CCN(C/C=C/c1ccccc1)[C@H](CO[Si](C)(C)C(C)(C)C)c1ccccc1 | 0.953 | -0.786 | 0.329 | -0.759 | -0.0993 | -0.187 | -2.21 | 0.178 | -0.0631 | 0.43 (inactive) | -0.276 | -0.832 (inactive) | 0.221 (inactive) | -0.0487 (inactive) | -0.626 (inactive) | -0.531 | -0.0719 | -0.805 | -0.239 | 0.0896 |
| O=C1NC(=O)C2C1C=CC(C(O)c1ccc(F)cc1)N2Nc1ccccn1 (stereo not given) | 0.842 | 0.399 | 0.113 | 0.796 | 0.269 | 0.0568 | -0.108 | -0.269 | 0.118 | -0.855 (inactive) | -0.138 | 0.74 (inactive) | -1.36 (inactive) | -0.136 (inactive) | 0.0662 (inactive) | -0.0345 | -0.0645 | 0.286 | 0.0123 | 0.123 |
| C[N+](C)(C)CCCCCCNC(=O)[C@@H]1C[C@@H]2C(=O)N[C@@H](Cc3ccccc3)C(=O)N2[C@@H]1c1ccc(O)cc1 | 2.13 | 1.21 | -0.371 | 0.533 | 1.43 | 1.65 | -0.247 | 1.63 | 0.702 | 0.344 (inactive) | 0.42 | -0.267 (inactive) | -0.409 (inactive) | -0.805 (inactive) | -0.327 (inactive) | -0.0442 | -0.0039 | 1.26 | 0.984 | 2.07 |
| COc1ccccc1CN1C(=O)c2ccccc2[C@@H](C(=O)NCCCN(C)C)[C@@H]1c1ccc(CO)cc1 | 0.802 | 0.232 | -0.492 | -0.741 | 0.104 | 0.303 | 2.1 | 0.409 | 0.131 | 0.731 (inactive) | 0.0968 | -2.77 (inactive) | -1.58 (inactive) | 0.531 (inactive) | -0.744 (inactive) | -0.523 | 0.0028 | -0.236 | -0.0195 | -0.0791 |
| CC(C)C[C@@H]1NC(=O)[C@@]23C(=O)N[C@@H](Cc4ccccc4)C2[C@H](C)[C@@]2(C)O[C@H]2C3/C=C/C/C=C\CNC(=O)[C@@H](CC(C)C)NC1=O (stereo not given in full) | 0.455 | 0.409 | -0.0559 | 0.928 | 0.797 | 0.963 | 0.102 | 0.84 | 0.393 | -1.23 (inactive) | 0.0669 | -0.91 (inactive) | 0.587 (inactive) | 2.66 (inactive) | 0.158 (inactive) | -0.463 | -0.128 | 0.295 | 0.068 | 1.39 |
